Compounds with a hit are over-represented: about 4.5% of the library has one in this group of screens.
CSC inhib: cancer stem cell inhibition | cancer stem cell-like cells viability, luminescence | inhibition, % at 7.5 µM | hit rate 1.1% among 300,000; in the data active means inhibition above about 75%; inconclusive means no clear call, values can overlap the other calls; tested in HMLE shEcad cells
697 NFkB inh: lowers PMA/ionomycin-induced NF-kB signal in 697 B cells; 697 B-cell NF-kB luciferase reporter, 16 h; inhibition, % at 4 µM; hit rate 0.33% among 330,000; AID 435022; in the data active means inhibition above about 35%
Mdm2-MdmX inh: human Mdm2/MdmX binding inhibition; O15151+Q00987; SaOS-2 split-luciferase Mdm2/MdmX complementation, luminescence; inhibition, % at 8 µM; hit rate 3% among 330,000; AID 485346;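 active means inhibition of at least 50% at 8 µM in the primary screen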
Gli-Sufu block: Gli-Sufu pathway antagonism | Sufu-KO-LIGHT fibroblasts, Gli luciferase reporter luminescence | inhibition, % at 5 µM | hit rate 0.74% among 340,000 | AID 588413;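 active means inhibition above about 55%, limit read from the data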;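 further: 0% = DMSO-treated cells and 100% = wells with medium but no cells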
aSyn 5UTR inh: 5' untranslated region of α-synuclein, MLPCN primary screen; alpha-synuclein 5'UTR reporter, inhibitor activity; inhibition, % (tested at 7.5 µM); hit rate 0.82% among 300,000; AID 1813; in the data active means inhibition above about 60%; inconclusive means no clear call, values can overlap the other calls;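 further: H4 neuroglioblastoma cells stably carrying SNCA 5'UTR luciferase fusion; 0% = DMSO wells and 100% = positive control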
Jurkat NFkB inh: lowers PMA/ionomycin-induced NF-kB signal in Jurkat cells | PMA/ionomycin-induced NF-kB luciferase reporter, luminescence | inhibition, % at 4 µM | hit rate 0.53% among 330,000 | AID 435003; in the data active means inhibition above about 50%
Mdm2 MdmX conf: confirmation of human Mdm2/MdmX interaction inhibitors; inhibition, % at 8 µM; Mdm2-MdmX binding, luminescent assay; hit rate 55% among 10,000; shares compounds with Mdm2-MdmX inh; in the data active means inhibition above about 40%
FLuc counter: full-length luciferase inhibition in Mdm2/MdmX counter-screen; shares compounds with Mdm2-MdmX inh; SaOS-2 full-length luciferase counterscreen, luminescence; inhibition, % at 8 µM; hit rate 77% among 6,200;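 active means mean inhibition at 8 µM reaching about 37%, which flags the compound as non-specific, limit read from the data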;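 further: p53-null SaOS-2 cells with luciferase driven by a doxycycline-inducible promoter; compound on cells about two nights before reading with doxycycline added after day one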
Starred values were filed as active, the others as inactive; ? = inconclusive; nt = no result shown.

SMILES | CSC inhib | 697 NFkB inh | Mdm2-MdmX inh | Gli-Sufu block | aSyn 5UTR inh | Jurkat NFkB inh | Mdm2 MdmX conf | FLuc counter
Nc1c(N=Nc2cccc(Cl)c2)c(=O)[nH]n1-c1ccccc1 | -4 | -2 | 56* | 6 | -66 | 4 | -51 | nt
Cc1ccc(-n2nnnc2SC(C(=O)c2c[nH]c3ccccc23)c2ccccc2)cc1 (stereo not drawn) | 86* | 8 | 60* | -5 | 9 | 7 | 65* | 56*
O=C(/C=C/c1ccc(Cl)c([N+](=O)[O-])c1)Nc1cccc(NC(=O)c2ccco2)c1 | ? | -3 | 53* | -1 | -43 | -6 | 22 | nt
CC(C)(C)C1CCC(CN2C(Nc3ccccc3)=NC[C@@H]2Cc2ccccc2)CC1 (stereo partly drawn) | 107* | -10 | 100* | 2 | nt | -20 | 40 | 47*
Cc1cccc(NC(=O)CNC(=O)COc2cccnc2[N+](=O)[O-])c1C | -7 | 20 | 5 | 7 | nt | -8 | nt | nt
CC1Cc2ccccc2N1c1ncnc2nc[nH]c12 (stereo not drawn) | -1 | -1 | 53* | -10 | -32 | -13 | 49* | 75*
CCOC(=O)NC(=S)Nc1c(C)n(C)n(-c2ccccc2)c1=O | -17 | 5 | 27 | 0 | 15 | -6 | nt | nt
Cc1ccc(NC(=O)c2cc(C(C)(C)C)nn2Cc2ccccc2)cc1 | nt | -244 | 74* | 1 | 15 | -69 | 55* | 59*
Cc1noc(C)c1S(=O)(=O)N1CCC(C(=O)N2CCC(N3CCCCC3)CC2)CC1 | 4 | -3 | 3 | 20 | -21 | -22 | nt | nt
CCOc1ccccc1CNC(=O)C1CCN(c2nnc(C)c3c(C)n(-c4ccc(C)cc4)nc23)CC1 | 18 | 2 | 100* | 4 | 78* | 34 | 76* | 5
COc1ccc(C=O)cc1Oc1nc(Cl)ncc1F | -24 | 3 | 0 | 5 | 16 | -5 | nt | nt
O=C(CC1C[C@H](C(=O)N2CCCCC2)[C@@]2(CCc3ccccc3)c3[nH]c4ccccc4c3CCN2C1=O)NCCCn1ccnc1 (stereo partly drawn) | nt | -5 | 7 | 1 | nt | 5 | nt | nt
Cc1cc(C)n(-c2ccc(NC(=O)C3CCCCN3Cc3cccc4c3OCO4)cc2)n1 (stereo not drawn) | nt | -11 | 52* | 17 | -22 | 31 | 64* | 75*
Cc1cc(C)c(NC(=O)C2CCCO2)c(C)c1NC(=O)C1CCCO1 (stereo not drawn) | -9 | 2 | 27 | -2 | -2 | 0 | nt | nt
Cc1nn(Cc2c(Cl)cccc2Cl)c(C)c1NC(=O)Cn1nc([N+](=O)[O-])c(Cl)c1C | -12 | 6 | 70* | 3 | 33 | 6 | 4 | nt
CCC(C)[C@H](NC(=O)N1CCC(C)CC1)C(=O)OC (stereo partly drawn) | -4 | 15 | -12 | 0 | 31 | 8 | nt | nt
COC(=O)c1[nH]c2cc(OC)c(OC)cc2c1/C=N/Nc1ccccc1 | 53 | 7 | 79* | 4 | 38 | 14 | 25 | 85*
Cc1csc(N2CCCC2c2nc3cc(Cl)c(N4CCCCC4)cc3n2CCCO)n1 (stereo not drawn) | 3 | 8 | 27 | 7 | 1 | 6 | nt | nt
O=C(CSc1nnnn1-c1cccc(Cl)c1)Nc1ccc2c(c1)CCC2 | 2 | -6 | 71* | nt | 15 | -5 | 37 | 60*
CSc1nnc(NC(=O)c2nc(S(=O)(=O)Cc3cccc(C)c3)ncc2Cl)s1 | 110* | -107 | 100* | 16 | -10 | -1 | 92* | 50*
O=C(CCNC(=O)Cn1ccc2ccccc2c1=O)NCc1ccccn1 | -4 | 3 | -24 | -5 | -9 | -4 | nt | nt
COc1ccc(N(/N=C2\Sc3ccccc3C2=O)C(C)=O)cc1 | nt | nt | nt | -16 | -143 | nt | nt | nt
CCc1ccc(C2C(C#N)=C(N)N(N(C)C)C3=C2C(=O)CCC3)cc1 (stereo not drawn) | -13 | -6 | 23 | 3 | -1 | 11 | nt | nt
COc1ccc(C(C)(C)C)cc1NC(=O)c1[nH]c(C)c(C(C)=O)c1C | 23 | 5 | 54* | 31 | 22 | -11 | 12 | nt
NS(=O)(=O)c1ccc(NC(=O)CSc2nc3ccccc3nc2N2CCOCC2)cc1 | -6 | 14 | 15 | 30 | 20 | 8 | nt | nt
SMILES | CSC inhib | 697 NFkB inh | Mdm2-MdmX inh | Gli-Sufu block | aSyn 5UTR inh | Jurkat NFkB inh | Mdm2 MdmX conf | FLuc counter
CC(C)(C)NC(=O)C(c1ccc(-c2ccccc2)cc1)N(C[C@H]1CC[C@@H]([C@@H]2CC[C@H](CO)O2)O1)C(=O)c1ccccc1F (stereo partly drawn) | nt | 6 | 38 | 9 | nt | nt | nt | nt
Cc1ccc(-c2nn(-c3ccccc3)c3[nH]c(=O)c(CNCc4ccccc4)cc23)cc1 | 53 | 3 | 52* | -1 | 14 | 10 | 12 | nt
COc1cccc2sc(Nc3nnc(-c4cccs4)o3)nc12 | 63 | -166 | 20 | 23 | 41 | -45 | nt | nt
Cn1ncc2c(Nc3ccc(Cl)c(Cl)c3)ncnc21 | -2 | -10 | 19 | 10 | -37 | -16 | nt | nt
CO/N=C/NC(=O)N1OC[C@@H]2COc3ccc4ccccc4c3[C@@H]21 | -18 | 20 | 22 | -3 | 5 | -2 | nt | nt
O=C(CCl)Nc1cc(-c2ccccc2)nn1-c1ccccc1 | 20 | 8 | 84* | 2 | -27 | 9 | 62* | 22
O=C1c2cccc3c([N+](=O)[O-])ccc(c23)C(=O)N1c1ccc(Cl)cn1 | 112* | -10 | 100* | 6 | 36 | 5 | 100* | 54*
COc1ccccc1N(C)S(=O)(=O)c1ccc(C(=O)NNC(=O)c2ccccc2O)cc1 | nt | -3 | 62* | 14 | nt | 5 | 60* | 48*
COc1cc(NC(=O)Cc2nn(C)c(=O)c3ccccc23)cc(OC)c1 | -5 | -17 | 18 | 24 | 1 | 12 | nt | nt
CCOC(=O)c1sc(NC(=O)CCN2CCN(C)CC2)c(C(=O)OCC)c1C | 19 | -7 | 38 | 14 | 6 | 1 | nt | nt
O=C(CN(Cc1ccccc1)C(=O)CCC(=O)Nc1nccs1)NCc1ccc(F)cc1 | -8 | -40 | -2 | 11 | -3 | -45 | nt | nt
COc1ccc(C(=O)O/N=C(\N)c2ccccc2)cc1 | -8 | -236 | 55* | -78 | -82 | -106 | 22 | nt
CC1(C)C(=O)N(c2ccccc2)C1c1ccccc1O (stereo not drawn) | ? | 3 | 59* | nt | -13 | -8 | 46* | 75*
CC(C)(c1ccccc1)c1ccc(OCCCNCCO)cc1 | 5 | -54 | 54* | 4 | -14 | -3 | 37 | nt
CCOc1ccc(CNC(=O)C2CCN(c3nnc(C)c4c(C)n(-c5ccc(C)cc5)nc34)CC2)cc1 | 5 | -50 | 87* | 10 | 33 | 5 | 40* | 40*
Cc1cc(NCCCCCCCNc2cc(C)nc3cc([N+](=O)[O-])ccc23)c2ccc([N+](=O)[O-])cc2n1 | nt | nt | nt | 13 | nt | nt | nt | nt
COc1ccc(-c2ccc3c(c2)S(=O)(=O)c2cccc(C(=O)NC4CC4)c2C3=O)cc1OC | -10 | 13 | 72* | -8 | nt | 8 | 52* | 46*
